The source of these data is PubChem BioAssay (Tox21).

Assay [1] is described as follows: qHTS assay to identify small molecule agonists of the peroxisome proliferator-activated receptor delta (PPARd) signaling pathway - cell viability counter screen (AID 743211). Note: nearly all actives have a fitted effect of over 55% in size. An outline of the steps:
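Viability was measured as CellTiter-Glo luminescence (30 min, room temperature) in the same wells as the beta-lactamase readout. GeneBLAzer PPARd UAS-bla HEK293H cells received compound after 5 h plating and were incubated 17 h at 37 C.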

In assay [2] the target is Peroxisome proliferator-activated receptor delta (Homo sapiens) (UniProt Q03181). Description: qHTS assay to identify small molecule agonists of the peroxisome proliferator-activated receptor delta (PPARd) signaling pathway (AID 743212; calls by dose curve). An outline of the steps: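 Steps: seed PPARd-bla HEK293H cells; incubate 5 h, 37 C, 5% CO2; add compounds in DMSO; incubate, 37 C; add LiveBLAzer B/G FRET substrate; hold 2 h at room temperature; measure fluorescence.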
In general terms: qHTS replaces the single test concentration by a dilution series.

The nature of assay [3]: qHTS assay to identify small molecule antagonists of the peroxisome proliferator-activated receptor delta (PPARd) signaling pathway - cell viability counter screen (AID 743213). Note: nearly all actives have a fitted effect of over 50% in size. An outline of the steps:
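Viability counter-screen, qHTS format: PPARd-bla HEK293H, L165041 300 nM final, 17 h compound exposure at 37 C, CellTiter-Glo luminescence after 30 min RT.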

Assay [4] is described as follows: qHTS assay to identify small molecule agonists of the farnesoid-X-receptor (FXR) signaling pathway - cell viability counter screen (AID 743218). Note: nearly all actives have a fitted effect of over 45% in size. An outline of the steps: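 Cells were seeded, left 5 h at 37 C and 5% CO2, then dosed with compound in DMSO for 16 h. After the beta-lactamase FRET read, CellTiter-Glo was added and luminescence measured 30 min later.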

A short description of assay [5]: qHTS assay to identify small molecule antagonists of the farnesoid-X-receptor (FXR) signaling pathway - cell viability counter screen (AID 743221; active = well fitted cell-killing curve with a large enough effect in the repeat runs, not every such curve was filed as active; note: nearly all actives have a fitted effect of over 50% in size; note: potency is the fitted concentration of half-maximal effect). An outline of the steps: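 Cytotoxicity counter screen run in the FXR-bla reporter wells: HEK 293T cells exposed to compound with 50 uM (final) chenodeoxycholic acid for 16 h, 37 C, then viability measured by CellTiter-Glo luminescence after 30 min, room temperature.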

The target in assay [6] is Vitamin D3 receptor (Homo sapiens) (UniProt P11473). The assay can be described thus: qHTS assay to identify small molecule agonists of the vitamin D receptor (VDR) signaling pathway (AID 743222; calls by dose curve). A digest of the protocol: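 Cells carrying a VDR-driven beta-lactamase reporter are seeded at 2,000 per well and rested 4 h. Compounds in DMSO are added for 16 h at 37C, and FRET substrate fluorescence is measured after 2 h at room temperature.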

A short description of assay [7]: qHTS assay to identify small molecule agonists of the vitamin D receptor (VDR) signaling pathway - cell viability counter screen (AID 743224). Note: series mostly up to about 63 µM; nearly all actives have a fitted effect of over 50% in size. An outline of the steps: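 Cells: VDR-bla, 2,000/well, settled 4 h. Treatment: compounds in DMSO, 16 h, 37C/5% CO2. Readout: CellTiter-Glo luminescence after 30 min RT.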
A short description of assay [8]: qHTS assay to identify small molecule antagonists of the vitamin D receptor (VDR) signaling pathway - cell viability counter screen (AID 743225). Note: nearly all actives have a fitted effect of over 50% in size. An outline of the steps:
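Cytotoxicity counter screen read by CellTiter-Glo luminescence (30 min, room temperature) in the same wells as the VDR-bla antagonist readout. HEK 293T VDR-UAS-bla cells had 16 h at 37C with compound and 3 nM (final) 1-alpha,25-dihydroxyvitamin D3, then 2 h with FRET substrate.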

A short description of assay [9]: qHTS assay to identify small molecule agonists of the endoplasmic reticulum stress response signaling pathway (AID 1159516; active = well fitted activation curve with a large enough effect in the signal ratio in the repeat runs, not every such curve was filed as active; the % refers to the signal ratio). A digest of the protocol:
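Cells are seeded at 1,500 per well and incubated overnight. Compounds in DMSO are added for 5 hr at 37 C, then beta-lactamase FRET substrate for 2 hr at room temperature, and fluorescence at 460 and 530 nm is measured.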

A short description of assay [10]: qHTS assay to identify small molecule agonists of the endoplasmic reticulum stress response signaling pathway - cell viability counter screen (AID 1159517; calls by dose curve). A digest of the protocol: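 After overnight attachment, ESRE-bla HeLa cells were treated with Tox21 library compounds for 5 hr. CellTiter-Glo luminescence, read 30 min post-addition at room temperature, reported viability.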

The nature of assay [11]: qHTS assay to identify small molecule antagonists of the retinoid-related orphan receptor gamma (ROR-gamma) signaling pathway - cell viability counter screen (AID 1159520). Note: nearly all actives have a fitted effect of over 50% in size. A digest of the protocol:
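Cytotoxicity was read from cellular ATP (CellTiter-Glo luminescence) after 16 hr at 37 C with 1 uM doxycycline induction. The inducer was added 2 hr after compound transfer to Tet-on ROR gamma CHO cells.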

Assay [12] deals with Nuclear receptor ROR-gamma (Homo sapiens) (UniProt P51449). Description: qHTS assay to identify small molecule antagonists of the retinoid-related orphan receptor gamma (ROR-gamma) signaling pathway (AID 1159521). A digest of the protocol: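 Antagonist read-out: drop in luminescence (ONE-Glo) from an RORE-LUC reporter in CHO cells with doxycycline-inducible ROR-gamma; 2 hr compound pretreatment, 1 uM doxycycline, 16 hr incubation at 37 C.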

Assay [13] can be described thus: qHTS assay to identify small molecule agonists of the AP-1 signaling pathway - cell viability counter screen (AID 1159525; calls by dose curve; note: nearly all actives have a fitted effect of over 55% in size). A digest of the protocol: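 Intracellular ATP by Cell Titer Glo luminescence (30 min, RT) in the same ME-180 AP-1-bla wells after the 5 h compound exposure at 37 °C. Normalised to tetra n-octyl ammonium bromide and DMSO controls.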
Assay [14] is described as follows: qHTS assay to identify small molecule agonists of the AP-1 signaling pathway (AID 1159526; calls by dose curve).
Assay [15] addresses Vitamin D3 receptor (Homo sapiens) (UniProt P11473). The assay can be described thus: qHTS assay to identify small molecule antagonists of the vitamin D receptor (VDR) signaling pathway (AID 743223; active = well fitted inhibition curve with a large enough effect in the signal ratio in the repeat runs, not every such curve was filed as active; the % refers to the signal ratio). A digest of the protocol: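 Antagonist mode: compound added to VDR-bla cells alongside agonist 1alpha,25-dihydroxyvitamin D3 (3 nM final), incubation 16 h at 37C. Read-out is LiveBLAzer FRET fluorescence, 2 h at room temperature.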

Assay [16] addresses Retinoic acid receptor RXR-alpha (Homo sapiens) (UniProt P19793). Description: qHTS assay to identify small molecule agonists of the RXR signaling pathway (AID 1159527; calls by dose curve; note: nearly all actives have a fitted effect of over 35% in size). An outline of the steps:
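Agonist-mode beta-lactamase reporter assay: HEK 293T RXR-alpha-UAS-bla cells treated 16 hr at 37 C with compounds, 9-cis retinoic acid as positive control. LiveBLAzer FRET substrate, 405 nm excitation, 460/530 nm emission.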

Assay [17] concerns the target Peroxisome proliferator-activated receptor delta (Homo sapiens) (UniProt Q03181). Description: qHTS assay to identify small molecule antagonists of the peroxisome proliferator-activated receptor delta (PPARd) signaling pathway (AID 743215; active = well fitted inhibition curve with a large enough effect in the signal ratio in the repeat runs, not every such curve was filed as active; the % refers to the signal ratio;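 note: cells stimulated with agonist L165041 at 300 nM final during compound exposure; series mostly up to about 62 µM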). A digest of the protocol:
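Cells: HEK293H with a UAS-driven beta-lactamase reporter responsive to PPARd. Compounds were co-added with L165041 (300 nM, final) and incubated 17 h at 37 C before a 2 h room-temperature FRET substrate step and fluorescence reading.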

Assay [18] has as its target Bile acid receptor (Homo sapiens) (UniProt Q96RI1). The assay can be described thus: qHTS assay to identify small molecule agonists of the farnesoid-X-receptor (FXR) signaling pathway (AID 743220; active = well fitted activation curve with a large enough effect in the signal ratio in the repeat runs, not every such curve was filed as active; the % refers to the signal ratio). An outline of the steps:
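FXR-UAS-bla HEK 293T cells carrying a UAS-driven beta-lactamase reporter were plated for 5 h at 37C/5% CO2, then exposed to DMSO-dissolved Tox21 10K compounds for 16 h at 37C. A LiveBLAzer B/G FRET substrate was loaded for 2 h at room temperature before fluorescence reading.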

Results filed as inconclusive are left out. The source made the active and inactive calls. Unless noted, calls come from the whole dose curve; as a rule, active = well fitted curve in the direction sought with a large enough effect in the repeat runs; inconclusive = weak or mixed curves; inactive = no such curve, though single readings can be large; an effect the other way counts as inactive or inconclusive.

Vitamin D3 receptor (Homo sapiens), sequence (P11473 whole entry, looked up): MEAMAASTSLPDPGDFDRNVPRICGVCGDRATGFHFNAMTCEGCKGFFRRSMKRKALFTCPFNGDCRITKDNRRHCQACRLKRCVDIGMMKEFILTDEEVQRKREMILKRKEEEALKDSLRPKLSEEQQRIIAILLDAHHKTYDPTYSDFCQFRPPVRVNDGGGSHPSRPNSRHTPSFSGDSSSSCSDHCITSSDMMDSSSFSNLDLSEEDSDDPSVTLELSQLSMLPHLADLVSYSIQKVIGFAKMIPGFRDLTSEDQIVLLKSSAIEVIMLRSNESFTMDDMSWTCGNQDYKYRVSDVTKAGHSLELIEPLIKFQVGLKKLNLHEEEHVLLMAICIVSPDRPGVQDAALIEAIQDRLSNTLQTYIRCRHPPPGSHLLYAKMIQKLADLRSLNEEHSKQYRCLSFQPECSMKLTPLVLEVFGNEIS
Peroxisome proliferator-activated receptor delta (Homo sapiens), sequence (Q03181 whole entry, looked up): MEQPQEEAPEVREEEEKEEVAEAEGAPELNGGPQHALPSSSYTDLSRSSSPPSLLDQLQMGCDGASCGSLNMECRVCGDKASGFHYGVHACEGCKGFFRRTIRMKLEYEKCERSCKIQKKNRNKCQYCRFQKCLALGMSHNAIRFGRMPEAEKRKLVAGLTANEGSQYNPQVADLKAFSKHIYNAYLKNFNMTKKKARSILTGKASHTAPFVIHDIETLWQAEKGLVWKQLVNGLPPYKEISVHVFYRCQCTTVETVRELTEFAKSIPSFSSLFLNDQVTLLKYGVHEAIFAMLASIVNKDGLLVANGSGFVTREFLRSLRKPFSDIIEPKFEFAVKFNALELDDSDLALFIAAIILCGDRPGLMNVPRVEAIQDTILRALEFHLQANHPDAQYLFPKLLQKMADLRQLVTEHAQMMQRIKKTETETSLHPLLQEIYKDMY
Retinoic acid receptor RXR-alpha (Homo sapiens), sequence (P19793 whole entry, looked up): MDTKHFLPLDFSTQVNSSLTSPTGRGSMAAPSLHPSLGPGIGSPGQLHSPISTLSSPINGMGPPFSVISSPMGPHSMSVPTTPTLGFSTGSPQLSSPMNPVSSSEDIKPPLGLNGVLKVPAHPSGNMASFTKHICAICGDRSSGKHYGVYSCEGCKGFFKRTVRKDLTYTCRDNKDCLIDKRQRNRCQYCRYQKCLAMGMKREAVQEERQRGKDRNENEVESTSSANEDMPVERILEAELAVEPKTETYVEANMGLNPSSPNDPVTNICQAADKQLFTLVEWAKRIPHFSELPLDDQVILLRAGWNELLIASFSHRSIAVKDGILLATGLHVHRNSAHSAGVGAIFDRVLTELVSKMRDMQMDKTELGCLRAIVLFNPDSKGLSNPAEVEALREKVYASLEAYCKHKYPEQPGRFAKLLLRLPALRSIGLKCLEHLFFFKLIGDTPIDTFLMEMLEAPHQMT
Bile acid receptor (Homo sapiens), sequence (Q96RI1 whole entry, looked up): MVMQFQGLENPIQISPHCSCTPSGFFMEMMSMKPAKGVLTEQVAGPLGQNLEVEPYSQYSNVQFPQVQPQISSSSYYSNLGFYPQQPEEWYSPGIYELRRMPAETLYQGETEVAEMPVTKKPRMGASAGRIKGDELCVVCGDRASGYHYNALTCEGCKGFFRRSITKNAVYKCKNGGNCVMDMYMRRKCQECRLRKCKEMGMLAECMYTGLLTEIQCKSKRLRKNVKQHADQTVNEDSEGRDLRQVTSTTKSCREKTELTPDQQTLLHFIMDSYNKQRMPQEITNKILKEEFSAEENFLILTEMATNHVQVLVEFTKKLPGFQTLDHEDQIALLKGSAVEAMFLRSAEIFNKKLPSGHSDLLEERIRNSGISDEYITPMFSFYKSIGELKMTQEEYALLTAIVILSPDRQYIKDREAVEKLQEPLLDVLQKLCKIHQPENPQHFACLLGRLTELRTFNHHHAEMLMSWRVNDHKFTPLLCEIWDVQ

Turning to `CCOc1ccc(NC(=O)CC(C)=O)cc1`, the Potency result in assay [1], in [3], in assay [4], in assay [5], in assay [7] and in assay [8] was “inactive” throughout. In addition, the Potency entry in assay [9], in [11], in assay [12], in [13] and in [14] was “inactive” each time. Also, the compound was classed as inactive in assay [2], in assay [6] and in assay [10].
In the case of `CC(C)(C)c1ccc(OCC2CO2)cc1` (stereo not drawn), the Potency entry in [1], in assay [3], in [4], in assay [5], in assay [15] and in assay [7] was “inactive” in each case. The Potency entry in [8], in assay [9], in [11], in [12], in assay [13] and in assay [16] was “inactive” in each case. Moreover, the compound was called inactive in assay [2], in [6] and in assay [10].
Regarding `NC(N)=N/N=C/c1c(Cl)cccc1Cl`, the Potency result in assay [1], in [3], in [4], in assay [5], in assay [15] and in assay [7] was “inactive” throughout. For the same compound, the Potency entry in assay [8], in assay [9], in assay [12] and in assay [13] was “inactive” in each case. The outcome in assay [10] was inactive.
Consider `O=C(O)Cc1cc(I)c(Oc2ccc(O)c(I)c2)c(I)c1`, for which the Potency entry in assay [1], in assay [3], in [9], in assay [12] and in [13] was “inactive” throughout. In [5], the Potency is 54.9 µM (active). For the same compound, the call in assay [10] was inactive.
As to `CCOC(=S)SSC(=S)OCC`, the Potency entry in assay [1], in assay [5], in assay [15], in [7], in assay [8] and in assay [11] was “inactive” throughout. The Potency result in assay [12], in assay [13] and in assay [14] was “inactive” throughout. Moreover, the compound was called inactive in assay [2], in assay [6] and in assay [10].
Regarding `Cc1cc(C)c(S(=O)(=O)O)cc1N=Nc1cc(S(=O)(=O)O)c2ccccc2c1O`, the Potency entry in assay [1], in [3], in assay [4], in [5], in assay [15] and in assay [7] was “inactive” in each case. Moreover, the Potency entry in [9], in assay [11], in [12], in [13], in assay [14] and in assay [16] was “inactive” throughout. The outcome in assay [2], in [17], in [6] and in [10] was inactive.
On to `CC(=O)N(O)CCCCCNC(=O)CCC(=O)N(O)CCCCCNC(=O)CCC(=O)N(O)CCCCCN`, for which the Potency result in [1], in assay [3], in assay [5], in assay [15], in assay [7] and in [9] was “inactive” in each case. In addition, the Potency entry in assay [12], in assay [13] and in assay [16] was “inactive” throughout. The result in [2], in assay [17], in assay [6] and in assay [10] was inactive.
As to `Oc1ccc(O)c2c(O)cccc12`, the Potency result in assay [1], in assay [4], in [5], in assay [7], in [8] and in [11] was “inactive” each time. Moreover, the Potency entry in assay [12], in assay [13] and in assay [16] was “inactive” throughout. Moreover, the result in assay [2], in [17], in assay [6] and in assay [10] was inactive.
For `O=C=NC1CCC(CC2CCC(N=C=O)CC2)CC1` (stereo not drawn), the outcome in assay [2], in assay [6] and in assay [10] was inactive. Further, the Potency result in assay [3], in assay [15], in [7], in [8], in [9] and in assay [12] was “inactive” each time. In addition, the Potency result in assay [13] and in assay [14] was “inactive” in each case.
`CN1CCN(C2=Nc3cc(Cl)ccc3Nc3ccccc32)CC1`: the Potency result in assay [4], in [8], in assay [12], in assay [13] and in assay [14] was “inactive” in each case. The compound was called inactive in assay [18] and in assay [10].
`Cc1ccc(C(N)=O)cc1N`: the Potency entry in assay [1], in assay [3], in assay [4], in [5], in assay [15] and in assay [7] was “inactive” in each case. Further, the Potency entry in assay [9], in [11], in assay [12], in assay [13] and in assay [14] was “inactive” in each case. The call in assay [2], in assay [6] and in assay [10] was inactive.
